ssDAF12 agonist – activators of S. stercoralis DAF-12 nuclear receptor | HEK293 ssDAF-12/GRIP1 lit1-tk-luc reporter, luminescence; % of 3 µM dafachronic acid response | activation, % at 6.8 µM | 1% of 370,000 active;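 active = activation above the mean over all tested compounds plus 3 SD, cut at about 0.9% in these data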;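 also: 0% = DMSO-only wells and 100% = 3 µM delta7-dafachronic acid wells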
hgDAF12 agonist – agonists of H. glycines DAF-12 nuclear receptor | HEK293 GAL4-hgDAF12 UAS-luciferase reporter, agonist luminescence; normalized to butyrate control | activation, % at 6.8 µM | 1.8% of 370,000 active;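 active = activation above a cutoff set at the mean of all screened compounds plus 3 SD, cut at about 10% in these data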;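 also: 0% = DMSO wells and 100% = sodium butyrate wells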
DAX1 inh-1 – inhibitors of DAX1 repression of SF-1 activated StAR promoter; inhibition, % at 6.8 µM; 1.1% of 370,000 active; HEK293T StAR-luciferase reporter, SF-1/DAX-1 repression relief; AID 652010;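 active = inhibition above the mean over all tested compounds plus 3 SD, cut at about 3.6% in these data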;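 also: 0% = DAX-1 cells with DMSO and 100% = cells lacking DAX-1 with DMSO; higher inhibition means more luminescence from relief of DAX-1 repression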
hcDAF12 agonist – H. contortus DAF-12 activation, primary screen; HEK293 hcDAF-12 lit1-tk-luc reporter, luminescence; 0% DMSO, 100% Δ7-dafachronic acid; activation, % at 6.8 µM; 1.4% of 370,000 active;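 active = activation above the mean of all tested compounds plus 3 SD, cut at about 5.5% in these data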;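 also: 100% = response to 3 µM Δ7-dafachronic acid high control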
DAX1 inh-2 – inhibits human nuclear receptor DAX1; HEK293 Gal4-DAX1 luciferase reporter, luminescence; 0.99% of 340,000 active; inhibition, % at 6.75 µM; P51843;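 active = inhibition above the mean over all tested compounds plus 3 SD, cut at about 4.2% in these data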;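 also: 0% = DAX1-transfected cells with DMSO and 100% = empty-vector control cells with DMSO; inhibition shows as a rise in luminescence from relieved DAX1 repression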
DAX1 conf – confirmation of human DAX1 (NR0B1) inhibitors; shares compounds with DAX1 inh-1; HEK293T StAR-promoter luciferase reporter, SF-1/DAX-1 repression; inhibition, % at 6.8 µM; 87% of 2,400 active;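 active = inhibition above the average of every tested compound plus 3 SD, cut at about 3.8% in these data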;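 also: 0% = DAX-1 cells with DMSO and 100% = no DAX-1 control cells with DMSO; active compounds raise luminescence by relieving repression of the StAR reporter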
SF1 mutant ctr – counter-screen for DAX1 inhibitors: nonselective inhibitors with SF-1 AF2 mutant | shares compounds with DAX1 inh-1 | HEK293 StAR-luciferase, luminescence | inhibition, % at 6.8 µM | 78% of 2,400 active;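 active = inhibition above the mean of all tested compounds plus 3 SD, cut at about 3% in these data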;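 also: 0% = DAX-1 transfected cells with DMSO and 100% = cells without DAX-1 with DMSO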
LXR ag – counter-screen for hcDAF-12 agonists: agonists of human LXR-beta; activation, % at 6.8 µM; HEK293 Gal4-LXR tk-luc reporter, luminescence, 24 h; normalized: DMSO 0%, positive control 100%; shares compounds with hcDAF12 agonist; 3,400 tested, under 10 active;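 active = mean percent activation of the reporter above a cutoff set as the average over tested compounds plus their standard deviation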
Target sequence (P55055 whole entry, looked up, the tested form may be a part): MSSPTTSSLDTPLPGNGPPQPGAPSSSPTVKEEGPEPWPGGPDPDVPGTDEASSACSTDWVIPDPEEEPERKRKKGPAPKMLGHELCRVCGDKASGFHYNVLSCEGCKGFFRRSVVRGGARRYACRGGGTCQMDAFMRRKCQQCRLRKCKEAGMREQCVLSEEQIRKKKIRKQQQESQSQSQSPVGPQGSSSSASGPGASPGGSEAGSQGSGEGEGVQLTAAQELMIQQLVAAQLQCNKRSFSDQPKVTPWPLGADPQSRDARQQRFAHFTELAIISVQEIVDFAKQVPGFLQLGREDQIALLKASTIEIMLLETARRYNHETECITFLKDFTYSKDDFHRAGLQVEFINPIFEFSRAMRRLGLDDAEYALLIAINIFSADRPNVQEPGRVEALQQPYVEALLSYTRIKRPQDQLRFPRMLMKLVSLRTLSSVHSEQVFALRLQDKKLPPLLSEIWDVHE
hcDAF12 ag – hcDAF-12 agonism, confirmation assay. shares compounds with hcDAF12 agonist. HEK293 hcDAF-12 lit1-tk-luc reporter, luminescence; % of Δ7-dafachronic acid response. activation, % at 6.8 µM. 61% of 3,400 active;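 active = mean activation across triplicate tests above the threshold derived from the earlier primary screen, cut at about 5.5% in these data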;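 also: 0% = DMSO only wells and 100% = 3 µM Δ7-dafachronic acid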
hgDAF12 ag – confirmation of H. glycines DAF-12 agonists; shares compounds with hgDAF12 agonist; HEK293 GAL4-hgDAF12 luciferase reporter, agonist mode; percent of butyrate response; activation, % at 6.8 µM; 80% of 3,300 active;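 active = mean activation over triplicate wells above the hit cutoff derived from the earlier primary screen, cut at about 11% in these data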;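 also: 0% = DMSO low control and 100% = 2 mM sodium butyrate high control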
LXRb DAF12 ctr – counter-screen for DAF-12 agonists: agonists of human LXR-beta | HEK293 Gal4-LXR luciferase reporter, 24 h | 3,300 tested, under 10 active | activation, % at 6.8 µM | shares compounds with hgDAF12 agonist;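 active = mean activation of the triplicate above a set limit carried over from the primary screen, none filed active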
Numbers without * were called inactive; · = no result shown. Shown are actives, neighbours in structure and some others; about 4.1% of the full set was active somewhere.

SMILES	ssDAF12 agonist	hgDAF12 agonist	DAX1 inh-1	hcDAF12 agonist	DAX1 inh-2	DAX1 conf	SF1 mutant ctr	hgDAF12 ag	LXRb DAF12 ctr	others
COC(=O)[C@]12C[C@H](CC(=O)N3CCCC3)C(=O)N(CCc3ccc(OC)c(OC)c3)C1=C[C@H](C1CCCC1)O[C@@H]2C	-2	2	-1	0	·	·	·	·	·
COc1ccc(C(=O)NC2=Nc3ccccc3N=C(C)C2c2ccccc2)cc1 (stereo unspecified)	0.9*	59*	9.6*	8.9*	18*	23*	19*	39*	0	LXR ag=0;hcDAF12 ag=1
O=C(NN=C1CCCCCC1)c1ccc2c(c1)OCO2	-1	10	0	-1	2	·	·	·	·
O=C(NCCc1ccccc1)c1cnc2ccccn2c1=O	-1	14*	5.2*	3	0	13*	5.7*	13*	1
O=C(Nc1ccc2c(c1)OCO2)c1cnc(Cl)c(Cl)c1	1.8*	21*	5.6*	6.3*	3	8.1*	6.5*	16*	1
OC(c1ccccc1)c1nc(-c2cc3ccccc3o2)cs1 (stereo unspecified)	0	17*	6.9*	5	·	11*	6.4*	15*	1
Cc1ccc(S(=O)(=O)N2CCCC(C(=O)NCCN3CCC(Cc4ccccc4)CC3)C2)cc1 (stereo unspecified)	-2	0	-1	-3	·	·	·	·	·
O=Nc1ccc(O)c2ncccc12	-2	-12	-3	-1	-2	·	·	·	·
O=C(COc1ccc(Cl)cc1Cl)Nc1cccc(-c2ccc(N3CCOCC3)nn2)c1	-1	4	3	3	0	·	·	·	·
O=C(COC(=O)/C=C/c1ccccc1)Nc1cccnc1Cl	-1	2	-3	0	0	·	·	·	·
COc1ccc2oc(=O)c(C(=O)NC(C)c3ccccc3)cc2c1 (stereo unspecified)	-1	-1	0	-3	-1	·	·	·	·
O=C(O)COc1ccc(C(=O)Cc2ccc3c(c2)OCCCO3)c(O)c1	-1	-1	0	-3	0	·	·	·	·
O=C(Nc1ncccc1O)c1cc2ccccc2o1	1	39*	27*	8.6*	1	27*	14*	29*	1	LXR ag=1;hcDAF12 ag=5
O=C(N=c1nc2ccccn2s1)c1ccccc1	1.1*	22*	5.2*	11*	3	11*	3	8	1	LXR ag=2;hcDAF12 ag=13*
Cc1c(P(=O)(c2ccccc2)c2ccccc2)c2ccccc2n1C	-1	1	-1	-3	·	·	·	·	·
Oc1ccccc1C=NNc1nc2ccccc2s1	3.0*	22*	5.5*	16*	4.4*	11*	8.6*	19*	1	LXR ag=2;hcDAF12 ag=17*
Cc1ccc(NC(=O)Nc2nc3ccc(S(C)(=O)=O)cc3s2)cc1	-1	-2	0	-3	-1	·	·	·	·
O=C(Nc1ccccn1)c1ccc2c(c1)OCO2	0	22*	6.1*	4	0	6.8*	3.4*	13*	0
Cc1csc(NC(=O)c2cc3ccccc3o2)n1	2.5*	18*	8.6*	12*	-1	15*	6.1*	19*	1	LXR ag=2;hcDAF12 ag=8.9*
NC(=O)c1ccsc1NC(=O)c1coc2ccccc2c1=O	0	14*	4.7*	1	1	12*	3.7*	19*	1
Cc1ccc(-c2cc3nc(-c4ccco4)cc(N4CCN(Cc5ccoc5)CC4)n3n2)cc1	-1	1	·	0	·	·	·	·	·
COc1ccc(NC(=O)c2cc3ccccc3oc2=O)cc1	1.1*	23*	6.7*	5.8*	1	3	-1	10	1
N#Cc1ccccc1OCC(=O)OCC(=O)NC1CCCCC1	-1	4	2	2	0	·	·	·	·
COC(=O)c1cccc2c([N+](=O)[O-])c(NC(C)=O)cc(C(=O)OC)c12	-1	4	0	0	·	·	·	·	·
CCCN1Cc2cccc(C(=O)Nc3ccc4c(c3)OCO4)c2C1=O	-1	1	0	-1	0	·	·	·	·
SMILES	ssDAF12 agonist	hgDAF12 agonist	DAX1 inh-1	hcDAF12 agonist	DAX1 inh-2	DAX1 conf	SF1 mutant ctr	hgDAF12 ag	LXRb DAF12 ctr	others
Cc1cc2nc(N3C(=O)CNC3=S)sc2cc1C	1.0*	17*	6.7*	2	0	14*	7.0*	13*	1
CC(C)(C)c1ccc(C(=O)Nc2ccccc2Cl)cc1	1.5*	32*	7.7*	10*	5.0*	16*	6.5*	19*	1	LXR ag=2;hcDAF12 ag=9.4*
O=CN1N=C(c2ccccc2)CC1c1ccccc1[N+](=O)[O-] (stereo unspecified)	0	1	0	1	1	·	·	·	·
CC(=O)Oc1ccc2c(=O)c(-c3nc4ccccc4s3)coc2c1	0	13*	5.7*	6.7*	0	5.7*	2	9	0	LXR ag=1;hcDAF12 ag=9.0*
CCOC(=O)c1ccc(N/C=C\C(=O)c2cccc(OC)c2)cc1	-1	0	1	4	-2	·	·	·	·
CCCCn1c2ccc(C)cc2c2nnc(SCCN3CCCCC3)nc21	-2	-1	0	-3	0	·	·	·	·
Fc1ccc(Nc2ccc3ccccc3n2)c(F)c1	1.0*	15*	9.7*	9.8*	-2	14*	9.4*	20*	1	LXR ag=2;hcDAF12 ag=9.4*
COc1ccc(/C=C/c2cc(O)cc(OC3OC(CO)C(O)C(O)C3O)c2)cc1 (stereo unspecified)	0	17*	8.8*	6.9*	0	16*	8.2*	11*	1	LXR ag=2;hcDAF12 ag=7.8*
COc1ccc(OCC(=O)N/N=C(\C)c2cccs2)cc1	-1	1	0	-1	1	·	·	·	·
C=C(C)C(=O)Nc1ccc2nn(-c3ccccc3O)nc2c1	1.6*	20*	7.9*	8.0*	2	13*	7.7*	20*	1	LXR ag=2;hcDAF12 ag=10*
CSc1ccccc1OCc1cc(C(=O)N2CCN(c3ccccc3)CC2C)no1 (stereo unspecified)	0	3	0	4	0	·	·	·	·
